Where a name gives a salt, the structure may show the parent alone.
test system: Saccharomyces cerevisiae BY4741 SeMeCo community; assay: z-score of subpopulation abundance vs DMSO median, subpopulation auxotrophic for HU; higher = larger share of this subpopulation than in DMSO controls; conditions: 10 µM; 24 h; SM minimal medium; subpopulation (auxotrophy): HU
Description: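 Fluorescent four-plasmid SeMeCo (self-establishing metabolically cooperating S. cerevisiae BY4741 community; plasmids pH-mRuby2, pL-mWasabi, pU-eCFP, pM-TagRFP657) was grown 24 h in minimal SM medium with each Selleck FDA-approved drug at 10 µM in 384-well plates. Cells were fixed and imaged by high-content confocal microscopy. For each auxotrophic subpopulation (and the prototroph), a z-score gives the deviation from the DMSO vehicle-control population median.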

In order of rising “z-score of subpopulation abundance” value:
1. OCCN(CCO)c1nc(N2CCCCC2)c2nc(N(CCO)CCO)nc(N3CCCCC3)c2n1 [Dipyridamole]  -7.22
2. CCOC(=O)C1=C(C)NC(C)=C(C(=O)OC)C1c1cccc(Cl)c1Cl (stereo not given) [Felodipine]  -6.8
3. CC(C)Cc1ccc(C(C)C(=O)O)cc1 (stereo not given) [Ibuprofen]  -2.1
4. C[C@H]1c2cccc(O)c2C(O)=C2C(=O)[C@]3(O)C(O)=C(C(N)=O)C(=O)[C@@H](N(C)C)[C@@H]3[C@@H](O)[C@@H]21 [Doxycycline]  -1.25
5. CNCC[C@H](Oc1cccc2ccccc12)c1cccs1 [Duloxetine HCl]  -1.13
6. Cc1ccc(Nc2c(F)cccc2Cl)c(CC(=O)O)c1 [Lumiracoxib]  -1.07
7. C[N+](C)(C)CCOC(=O)CCC(=O)OCC[N+](C)(C)C [Succinylcholine Chloride Dihydrate]  -0.93
8. CO/N=C(\C(=O)N[C@@H]1C(=O)N2C(C(=O)[O-])=C(C[n+]3cccc4c3CCC4)CS[C@H]12)c1csc(N)n1 [Cefpirome sulfate]  -0.75
9. O=C1C(N(CO)C(=O)NCO)N(CO)C(=O)N1CO (stereo not given) [Diazolidinyl urea]  -0.75
10. CCOc1ccc2ccccc2c1C(=O)N[C@@H]1C(=O)N2[C@@H]1SC(C)(C)[C@@H]2C(=O)O [Nafcillin Sodium]  -0.72
11. Nc1nc(N)nc(-c2cc(Cl)ccc2Cl)n1 [Irsogladine]  -0.69
12. CN1[C@@H]2CC[C@H]1C[C@@H](OC(=O)c1c[nH]c3ccccc13)C2 [Tropisetron HCl]  -0.68
13. C[C@H]1COc2c(N3CCN(C)CC3)c(F)cc3c(=O)c(C(=O)O)cn1c23 [Levofloxacin]  -0.62
14. CC[C@@H]1/C=C(\C)C[C@H](C)C[C@H](OC)[C@H]2O[C@@](O)(C(=O)C(=O)N3CCCC[C@H]3C(=O)O[C@H](/C(C)=C/[C@@H]3CC[C@H](Cl)[C@H](OC)C3)[C@H](C)[C@@H](O)CC1=O)[C@H](C)C[C@@H]2OC [Pimecrolimus]  -0.6
15. CN(C)[C@@H](CCOc1cccc2ccccc12)c1ccccc1 [Dapoxetine HCl]  -0.49
16. C/C=C\c1ccc(O)c(OC)c1 [Isoeugenol]  -0.46
17. O=C(C1CCCCC1)N1CC(=O)N2CCc3ccccc3C2C1 (stereo not given) [Praziquantel]  -0.36
18. O=C1[C@@H]2[C@H]3CC[C@H](C3)[C@@H]2C(=O)N1C[C@@H]1CCCC[C@H]1CN1CCN(c2nsc3ccccc23)CC1 [lurasidone]  -0.35
19. O=C(O)CCC(=O)Nc1ccc(S(=O)(=O)Nc2nccs2)cc1 [Succinylsulfathiazole]  -0.31
20. CNCCC(Oc1ccc(C(F)(F)F)cc1)c1ccccc1 (stereo not given) [Fluoxetine HCl]  -0.26
21. COc1ccc(Cl)cc1C(=O)NCCc1ccc(S(=O)(=O)NC(=O)NC2CCCCC2)cc1 [Glyburide (Glibenclamide)]  -0.2
22. O=c1[nH]c2ccccc2n1CCN1CCN(c2cccc(C(F)(F)F)c2)CC1 [Flibanserin]  -0.17
23. CCCCC(F)(F)[C@@]1(O)CC[C@H]2[C@@H](CC(=O)[C@@H]2CCCCCCC(=O)O)O1 [Lubiprostone]  -0.05
24. CNCCCN1c2ccccc2CCc2ccccc21 [Desipramine Hydrochloride]  -0.04
25. Nc1ccc(S(=O)(=O)NC(=O)c2ccccc2)cc1 [Sulfabenzamide]  -0.03
26. COc1ccc(C(Cl)=C(c2ccc(OC)cc2)c2ccc(OC)cc2)cc1 [Chlorotrianisene]  0.01
27. CCOc1cc(N)c(Cl)cc1C(=O)NCC1CN(Cc2ccc(F)cc2)CCO1 (stereo not given) [Mosapride]  0.02
28. COC(=O)C1=C(C)NC(C)=C(C(=O)OCCN2CCN(C(c3ccccc3)c3ccccc3)CC2)C1c1cccc([N+](=O)[O-])c1 (stereo not given) [Manidipine 2HCl]  0.05
29. CC(C)(C)CC(C)(C)c1ccc(OCCOCC[N+](C)(C)Cc2ccccc2)cc1 [Benzethonium Chloride]  0.13
30. N#Cc1ccc2[nH]cc(CCCCN3CCN(c4ccc5oc(C(N)=O)cc5c4)CC3)c2c1 [Vilazodone HCl]  0.14
31. O=C(O)CCNC(=O)c1ccccc1 [Betamipron]  0.19
32. CC[C@H](C)C(=O)O[C@H]1CCC=C2C=C[C@H](C)[C@H](CC[C@@H]3C[C@@H](O)CC(=O)O3)[C@H]21 [Mevastatin]  0.2
33. CCN(CC)CC#CCOC(=O)C(O)(c1ccccc1)C1CCCCC1 (stereo not given) [Oxybutynin]  0.37
34. COc1cc2c(cc1OC)C(=O)C(CC1CCN(Cc3ccccc3)CC1)C2 (stereo not given) [Donepezil HCl]  0.45
35. COc1ccc2c3c1O[C@H]1C[C@@H](O)C=C[C@@]31CCN(C)C2 [Galanthamine]  0.48
36. NC(CO)(CO)CO [Trometamol]  0.55
37. CC(=O)OC(C)C[N+](C)(C)C (stereo not given) [Methacholine chloride]  0.67
38. CC/C(=C(\c1ccccc1)c1ccc(OCCN(C)C)cc1)c1ccccc1 [Tamoxifen Citrate]  0.74
39. CN(Cc1cnc2nc(N)nc(N)c2n1)c1ccc(C(=O)N[C@@H](CCC(=O)O)C(=O)O)cc1 [Methotrexate]  1.71
40. Clc1ccccc1C(c1ccccc1)(c1ccccc1)n1ccnc1 [Clotrimazole]  6.35
